Experiment [1] in a line: optical density shifts of acrAB sulA E. coli – strain DRC41, OD650, 48 h, E. coli filamentation inducer project, primary screen (AID 1152).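 Further: E. coli MC1000 strain DRC41 lacking acrAB efflux pump and sulA.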 The following applies: higher = more signal, called active from +8 up or from −8 down.
A short description of experiment [2]: probe aLefty1 binding on compound microarray – biochemical, small-molecule microarray, 635/667 nm fluorescence, primary screen (AID 1153).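 Further: score merges spot fluorescence with signal-to-noise ratio from the scanned slide images.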 The following applies: higher = more signal.
The nature of experiment [3]: plasmodial surface anion channel blockers, osmotic lysis – cell-based, P. falciparum Indochina, OD700, 1 h, primary screen (AID 1154). The following applies: P. falciparum Indochina infected RBC osmotic lysis, higher = more signal, called active from +8 up or from −8 down.
Experiment [4] in a line: plasmodial surface anion channel blockers, osmotic lysis – cell-based, P. falciparum Indochina, OD700, 2 h, primary screen (AID 1155).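 Further: lysis reports solute entry through the parasite surface anion channel PSAC.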 The note with it: P. falciparum Indochina infected erythrocytes, higher = more signal, called active from +8 up or from −8 down.
The nature of experiment [5]: changes in parasitized red cell lysis, either direction – P. falciparum Indochina, OD700, 3 h, PSAC antagonist project, primary screen (AID 1156). The note with it: P. falciparum-infected erythrocytes, osmotic lysis, higher = more signal, called active from +8 up or from −8 down.
Experiment [6] in a line: plasmodial surface anion channel blockers, osmotic lysis – cell-based, P. falciparum Indochina, OD700, 18 h, primary screen (AID 1157). The following applies: P. falciparum Indochina infected erythrocytes, osmotic lysis OD700, 18 h; higher = more signal, called active from +8 up or from −8 down.
The nature of experiment [7]: S6 kinase pathway phospho-S6 level changes – cell-based, A549, cytoblot, luminescence, serum-stimulated, primary screen (AID 1158).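 Further: serum-stimulated A549 lung adenocarcinoma cells; signal is phosphorylated S6 detected by cytoblot immunostaining with HRP secondary.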 The following applies: 5 h, higher = more signal.
The target of experiment [8] is NADPH oxidase 2 (Homo sapiens) (UniProt P04839). As to the kind of experiment: compounds shifting NOX2 Amplex Red fluorescence – cell-based, HEK293-NOX2, PMA-stimulated, NOX inhibitor project, primary screen (AID 1159). Further: test concentration not given here. The note with it: 45 min, higher = more signal, called active from +8 up or from −8 down.
Experiment [9] deals with NADPH oxidase 4 (Homo sapiens) (UniProt Q9NPH5). Description: compounds shifting NOX4 Amplex Red fluorescence – cell-based, HEK293-NOX4, tetracycline-induced, NOX inhibitor project, primary screen (AID 1160). The note with it: HEK293-NOX4, Amplex Red H2O2 fluorescence, 45 min; higher = more signal, called active from +8 up or from −8 down.
Experiment [10] deals with NADPH oxidase 5 (Homo sapiens) (UniProt Q96PH1). Description: compounds shifting NOX5 Amplex Red fluorescence – cell-based, HEK293-NOX5, NOX inhibitor project, primary screen (AID 1161). The note with it: HEK293-NOX5, ionomycin, 45 min, higher = more signal.
Experiment [11] can be described thus: compound effects on lung adenocarcinoma cell viability – A549, calcein-AM fluorescence, 48 h, basal, profiling panel (AID 1162). Further: test concentration not given here. The note with it: higher = more signal.
A short description of experiment [12]: compound effects on differentiated 3T3-L1 adipocyte viability – cell-based, 3T3-L1 adipocytes, calcein-AM fluorescence, 48 h, basal, profiling panel (AID 1163). Further: test concentration not given here. The following applies: 3T3-L1 adipocytes viability, higher = more signal.
A short description of experiment [13]: compound effects on hepatocellular carcinoma cell viability – HepG2, calcein-AM fluorescence, 48 h, basal, profiling panel (AID 1164). Further: test concentration not given here. The following applies: higher = more signal.
Experiment [14] is described as follows: compound effects on multiple myeloma cell viability – MM1S, calcein-AM fluorescence, 48 h, basal, profiling panel (AID 1165).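 Further: viability of MM1S multiple myeloma cells under basal unstimulated conditions; test concentration not given here.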 The note with it: higher = more signal.
Experiment [15] can be described thus: calcein-AM signal in unstimulated myeloma cells – cell-based, calcein-AM fluorescence, 48 h, PK04 Diversity Set, profiling panel (AID 1166).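 Further: cells grown under basal conditions without added stimulus; test concentration not given here.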 The note with it: RPMI8226 myeloma viability, higher = more signal.
The nature of experiment [16]: JC-1 mitochondrial signal, unstimulated HepG2 cells – cell-based, JC-1 fluorescence, 24 h, 100 nL compound, profiling panel (AID 1167). Further: test concentration not given here. The following applies: HepG2 mitochondrial potential, higher = more signal.
Experiment [17] is described as follows: JC-1 mitochondrial signal, unstimulated adipocytes – cell-based, JC-1 fluorescence, 3T3-L1 adipocytes, 24 h, 100 nL compound, profiling panel (AID 1168). Further: test concentration not given here. The note with it: JC-1 mitochondrial fluorescence, higher = more signal, called active from +8 up or from −8 down.
Experiment [18] in a line: JC-1 mitochondrial signal, unstimulated myeloma cells – cell-based, JC-1 fluorescence, RPMI8226, 24 h, 100 nL compound, profiling panel (AID 1169). Further: test concentration not given here. The following applies: JC-1 mitochondrial potential fluorescence, higher = more signal.
Experiment [19] can be described thus: JC-1 mitochondrial signal, unstimulated MM1S myeloma – cell-based, JC-1 fluorescence, 24 h, 100 nL compound, profiling panel (AID 1170). Further: test concentration not given here. The following applies: MM1S mitochondrial potential, higher = more signal.
Experiment [20] in a line: resazurin metabolic signal in A549 cells – cell-based, resazurin fluorescence, 24 h, PK04 Diversity Set, profiling panel (AID 1171). Further: test concentration not given here. The note with it: A549 viability, higher = more signal, called active from +8 up or from −8 down. In general terms: Resazurin is reduced to fluorescent resorufin, in cell work by metabolically active cells.

The source made the active and inactive calls.

Sequence of NADPH oxidase 4 (Homo sapiens) (Q9NPH5 whole entry, looked up): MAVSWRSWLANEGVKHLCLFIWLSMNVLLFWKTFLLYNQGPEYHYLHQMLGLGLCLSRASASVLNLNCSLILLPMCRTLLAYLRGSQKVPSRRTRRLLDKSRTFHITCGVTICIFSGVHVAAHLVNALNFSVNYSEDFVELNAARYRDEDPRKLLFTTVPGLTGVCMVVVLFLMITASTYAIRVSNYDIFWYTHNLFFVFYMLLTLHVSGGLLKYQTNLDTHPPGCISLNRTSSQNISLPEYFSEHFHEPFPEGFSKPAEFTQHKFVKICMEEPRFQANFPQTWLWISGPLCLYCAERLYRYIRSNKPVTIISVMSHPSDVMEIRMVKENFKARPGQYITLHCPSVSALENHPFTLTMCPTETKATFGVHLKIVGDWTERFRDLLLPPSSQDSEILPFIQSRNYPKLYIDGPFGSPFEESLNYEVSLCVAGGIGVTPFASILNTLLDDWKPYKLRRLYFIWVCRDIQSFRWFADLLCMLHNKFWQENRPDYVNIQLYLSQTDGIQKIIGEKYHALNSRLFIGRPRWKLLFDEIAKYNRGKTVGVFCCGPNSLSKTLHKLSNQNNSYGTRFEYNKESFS
Sequence of NADPH oxidase 5 (Homo sapiens) (Q96PH1 whole entry, looked up): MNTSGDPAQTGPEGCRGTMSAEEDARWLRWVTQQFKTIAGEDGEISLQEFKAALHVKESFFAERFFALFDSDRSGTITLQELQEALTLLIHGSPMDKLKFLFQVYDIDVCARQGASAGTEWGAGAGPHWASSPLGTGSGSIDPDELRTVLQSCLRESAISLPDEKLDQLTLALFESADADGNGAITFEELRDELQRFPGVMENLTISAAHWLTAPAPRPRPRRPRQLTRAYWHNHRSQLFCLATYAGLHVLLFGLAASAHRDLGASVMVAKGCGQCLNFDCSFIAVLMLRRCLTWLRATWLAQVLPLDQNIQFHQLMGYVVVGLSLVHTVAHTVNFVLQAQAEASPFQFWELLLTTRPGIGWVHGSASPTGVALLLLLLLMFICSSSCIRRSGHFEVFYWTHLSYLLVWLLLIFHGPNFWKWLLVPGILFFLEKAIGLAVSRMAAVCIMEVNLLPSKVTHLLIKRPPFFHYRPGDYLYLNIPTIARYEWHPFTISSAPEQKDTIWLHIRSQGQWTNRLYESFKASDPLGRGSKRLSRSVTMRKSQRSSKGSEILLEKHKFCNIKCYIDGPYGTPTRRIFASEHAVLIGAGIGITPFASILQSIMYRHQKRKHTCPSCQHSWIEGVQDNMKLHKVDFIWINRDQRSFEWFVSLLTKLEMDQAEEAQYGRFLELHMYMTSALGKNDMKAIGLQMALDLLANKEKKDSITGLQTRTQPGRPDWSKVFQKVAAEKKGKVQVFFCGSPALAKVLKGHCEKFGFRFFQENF
Sequence of NADPH oxidase 2 (Homo sapiens) (P04839 whole entry, looked up): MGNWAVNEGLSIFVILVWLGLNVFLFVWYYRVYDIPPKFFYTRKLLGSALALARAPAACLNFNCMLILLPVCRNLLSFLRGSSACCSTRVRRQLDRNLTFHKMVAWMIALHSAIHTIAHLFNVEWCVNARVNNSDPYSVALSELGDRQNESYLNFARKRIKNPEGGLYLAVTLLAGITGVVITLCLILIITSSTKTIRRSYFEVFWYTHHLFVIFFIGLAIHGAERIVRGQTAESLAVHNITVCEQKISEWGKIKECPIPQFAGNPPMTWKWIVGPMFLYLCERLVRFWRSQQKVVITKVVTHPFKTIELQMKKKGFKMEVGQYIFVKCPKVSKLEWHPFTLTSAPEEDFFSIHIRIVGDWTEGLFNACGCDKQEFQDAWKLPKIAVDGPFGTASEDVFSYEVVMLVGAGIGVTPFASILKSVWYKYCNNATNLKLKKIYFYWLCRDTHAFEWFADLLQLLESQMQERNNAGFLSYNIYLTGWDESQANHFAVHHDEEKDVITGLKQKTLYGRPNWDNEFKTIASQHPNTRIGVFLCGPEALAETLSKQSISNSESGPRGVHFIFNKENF

As to `COC(=O)[C@@]1(Cc2ccc(OC)cc2)[C@H]2c3cc(C(=O)N4CCCC4)n(Cc4ccc(OC(F)(F)F)cc4)c3C[C@H]2CN1C(=O)c1ccccc1`, the z-score in experiment [1] is -1.32 (inactive); in [3], 2.24 (inactive); in experiment [4], 0.453 (inactive); in [5], -0.0152 (inactive); in experiment [6] it was 1.06 (inactive); in experiment [7], -0.174. Further, the z-score in experiment [8] was 1.11 (inactive); in experiment [9], 1.56 (inactive); in [10], 2.4; in [11], -0.77; in experiment [12], -0.25; in experiment [13], -0.871. The z-score in experiment [14] was -0.889; in [15], -2.45; in experiment [16], 0.225; in experiment [17], -0.621 (inactive); in [18] it was -0.638; in [19], -1.58. Further, the z-score in experiment [20] was -0.995 (inactive). In experiment [2], this compound registered a composite z-score of 0.029.

`COCCOC(=O)N1C(=O)[C@@]2(c3ccccc31)[C@H](c1ccccc1OCCO)N1[C@H](c3ccccc3)[C@H](c3ccccc3)OC(=O)[C@H]1[C@@H]2C(=O)N1CCCCCCC1`: the z-score was -0.553 (inactive) in [1]; 1.26 (inactive) in experiment [3]; 0.612 (inactive) in experiment [4]; 0.0224 (inactive) in [5]; 0.557 (inactive) in experiment [6]; -0.37 in experiment [7]. Moreover, the z-score in [8] was 0.168 (inactive); in [9], -1.29 (inactive); in [10], 0.481; in [11] it was -0.785; in experiment [12], 1; in [13], 0.104. Moreover, the z-score was -2.51 in experiment [14]; -1.75 in experiment [15]; 0.179 in experiment [16]; -0.256 (inactive) in [17]; -0.641 in [18]; -1.07 in experiment [19]. Also, the z-score in experiment [20] is -0.585 (inactive). Besides, the composite z-score in experiment [2] was 3.11.

As for `C#C[C@@H](CC)O[Si](C#CCCCC#N)(C(C)C)C(C)C`, the z-score in [1] is 0.527 (inactive); in experiment [3], 1.58 (inactive); in experiment [4], 1.14 (inactive); in experiment [5] it was 0.186 (inactive); in [6] it was 0.676 (inactive); in [7] it was -0.336. The z-score is 1.03 (inactive) in [8]; -0.222 (inactive) in [9]; 1.31 in [10]; -0.533 in experiment [11]; -0.87 in [12]; -0.168 in experiment [13]. Moreover, the z-score in experiment [14] is -3.16; in experiment [15], -0.501; in experiment [16] it was -0.626; in experiment [17], 0.117 (inactive); in [18], -0.45; in [19], -1.73. Also, the z-score in experiment [20] is -0.0413 (inactive). The same compound displayed a composite z-score in [2] of -0.117.

For the compound `O=C1O[C@H](c2ccccc2)[C@H](c2ccccc2)N2[C@H]1[C@@H](C(=O)N1CCCCCCC1)[C@]1(C(=O)Nc3ccc(C#CC4(O)CCCCCC4)cc31)[C@H]2c1ccc(O)cc1`, the z-score was 0.507 (inactive) in experiment [1]; 0.839 (inactive) in experiment [3]; 0.222 (inactive) in experiment [4]; 1.34 (inactive) in experiment [5]; 0.491 (inactive) in experiment [6]; 0.148 in [7]. Moreover, the z-score was 1.33 (inactive) in experiment [8]; 0.803 (inactive) in experiment [9]; 1.17 in experiment [10]; 0.792 in experiment [11]; -0.597 in experiment [12]; 1.68 in experiment [13]. Also, the z-score in experiment [14] is -0.845; in experiment [15], -1.59; in [16], -0.806; in experiment [17], 0.212 (inactive); in experiment [18], -0.613; in experiment [19] it was -0.515. Moreover, the z-score in [20] is 0.0109 (inactive). The same compound came in with a composite z-score in [2] of 2.47.

The record behind these values is PubChem BioAssay.
